# Source: the supplement of paper PMC9694430
# Legend:
# Test in all cases: thermal shift delta Tm vs DMSO control; higher = stronger stabilization (binding)
# Conditions in all cases: 12.5 µM; protein concentration 2 µM
# LOC_OS02G45750-cb003 = test system: LOC_OS02G45750-cb003
# Outline: (§1)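 Rice kinase domain constructs were expressed in E. coli, purified, and tested by differential scanning fluorimetry with compound added in DMSO. Each well of a 96-well plate held 19.5 μl of 2 μM kinase in 100 mM potassium phosphate pH 7.5, 150 mM NaCl, 10% glycerol and 5 × SYPRO Orange, and fluorescence was read from 25°C to 95°C at 0.05°C/s. The melting temperature shift is the mean of triplicates, taken against protein with DMSO alone after Boltzmann fitting.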
# LOC_OS02G54510-cb004 = test system: LOC_OS02G54510-cb004
# Outline: as §1
# LOC_OS03G04050-cb001 = test system: LOC_OS03G04050-cb001
# Outline: as §1
# LOC_OS03G12390-cb001 = test system: LOC_OS03G12390-cb001
# Outline: as §1
# LOC_OS03G27990-cb004 = test system: LOC_OS03G27990-cb004
# Outline: as §1
# LOC_OS03G50450-cb001 = test system: LOC_OS03G50450-cb001
# Outline: as §1
# LOC_OS03G50810-cb003 = test system: LOC_OS03G50810-cb003
# Outline: as §1
# LOC_OS04G35114-cb001 = test system: LOC_OS04G35114-cb001
# Outline: as §1
# LOC_OS04G38480-cb003 = test system: T1, LOC_OS04G38480-cb003
# T1 sequence (whole entry): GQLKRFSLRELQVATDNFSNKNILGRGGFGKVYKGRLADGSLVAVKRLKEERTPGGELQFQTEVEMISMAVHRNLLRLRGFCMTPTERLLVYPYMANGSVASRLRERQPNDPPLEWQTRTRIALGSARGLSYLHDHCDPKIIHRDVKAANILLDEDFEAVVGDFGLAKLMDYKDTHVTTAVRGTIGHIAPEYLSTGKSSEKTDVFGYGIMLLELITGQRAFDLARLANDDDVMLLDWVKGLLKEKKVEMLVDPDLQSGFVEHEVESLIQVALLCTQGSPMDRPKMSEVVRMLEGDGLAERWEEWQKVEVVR
# Outline: as §1
# LOC_OS04G41100-cb001 = test system: T2, LOC_OS04G41100-cb001
# T2 sequence (whole entry): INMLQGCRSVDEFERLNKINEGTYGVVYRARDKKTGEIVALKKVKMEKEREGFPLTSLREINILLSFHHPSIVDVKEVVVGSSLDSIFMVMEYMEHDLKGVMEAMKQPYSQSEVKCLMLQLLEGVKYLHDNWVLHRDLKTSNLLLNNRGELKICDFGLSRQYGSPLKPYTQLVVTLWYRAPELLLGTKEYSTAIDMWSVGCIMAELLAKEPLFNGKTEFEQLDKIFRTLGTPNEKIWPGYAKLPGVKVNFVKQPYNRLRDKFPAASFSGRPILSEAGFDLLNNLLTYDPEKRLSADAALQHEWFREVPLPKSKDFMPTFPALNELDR
# Outline: as §1
# LOC_OS04G57630-cb004 = test system: LOC_OS04G57630-cb004
# Outline: as §1
# LOC_OS05G07850-cb002 = test system: LOC_OS05G07850-cb002
# Outline: as §1
# LOC_OS05G16824-cb004 = test system: LOC_OS05G16824-cb004
# Outline: as §1
# LOC_OS05G28520-cb001 = test system: LOC_OS05G28520-cb001
# Outline: as §1
# LOC_OS05G30820-cb001 = test system: LOC_OS05G30820-cb001
# Outline: as §1
# LOC_OS05G43570-cb004 = test system: LOC_OS05G43570-cb004
# Outline: as §1
# LOC_OS06G16330-cb003 = test system: LOC_OS06G16330-cb003
# Sequence of LOC_OS06G16330-cb003 (as listed by the source): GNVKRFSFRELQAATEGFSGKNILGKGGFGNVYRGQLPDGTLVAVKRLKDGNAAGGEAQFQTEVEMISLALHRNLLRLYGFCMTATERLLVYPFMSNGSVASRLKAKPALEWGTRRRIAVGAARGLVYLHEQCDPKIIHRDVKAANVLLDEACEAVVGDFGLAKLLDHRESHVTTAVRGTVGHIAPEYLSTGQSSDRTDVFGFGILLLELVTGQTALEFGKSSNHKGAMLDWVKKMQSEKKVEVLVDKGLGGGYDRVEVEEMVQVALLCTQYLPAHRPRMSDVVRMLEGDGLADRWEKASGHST
# Outline: as §1
# LOC_OS06G22820-cb001 = test system: T3, LOC_OS06G22820-cb001
# T3 sequence (whole entry): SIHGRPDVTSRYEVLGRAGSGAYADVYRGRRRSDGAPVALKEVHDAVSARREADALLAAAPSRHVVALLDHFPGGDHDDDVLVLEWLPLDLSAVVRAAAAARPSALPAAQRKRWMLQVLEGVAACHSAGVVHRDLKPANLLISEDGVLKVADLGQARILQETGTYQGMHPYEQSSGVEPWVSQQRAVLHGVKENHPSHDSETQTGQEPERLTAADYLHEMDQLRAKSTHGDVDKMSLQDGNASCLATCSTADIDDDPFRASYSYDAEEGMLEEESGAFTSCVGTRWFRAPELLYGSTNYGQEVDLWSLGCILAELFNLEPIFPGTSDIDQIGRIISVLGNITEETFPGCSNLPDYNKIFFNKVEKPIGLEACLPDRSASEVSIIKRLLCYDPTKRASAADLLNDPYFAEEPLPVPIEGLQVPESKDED
# Outline: as §1
# LOC_OS07G06570-cb004 = test system: LOC_OS07G06570-cb004
# Outline: as §1
# LOC_OS07G07230-cb001 = test system: LOC_OS07G07230-cb001
# Outline: as §1
SMILES,thermal shift delta Tm (LOC_OS02G45750-cb003) [°C],thermal shift delta Tm (LOC_OS02G54510-cb004) [°C],thermal shift delta Tm (LOC_OS03G04050-cb001) [°C],thermal shift delta Tm (LOC_OS03G12390-cb001) [°C],thermal shift delta Tm (LOC_OS03G27990-cb004) [°C],thermal shift delta Tm (LOC_OS03G50450-cb001) [°C],thermal shift delta Tm (LOC_OS03G50810-cb003) [°C],thermal shift delta Tm (LOC_OS04G35114-cb001) [°C],thermal shift delta Tm (LOC_OS04G38480-cb003) [°C],thermal shift delta Tm (LOC_OS04G41100-cb001) [°C],thermal shift delta Tm (LOC_OS04G57630-cb004) [°C],thermal shift delta Tm (LOC_OS05G07850-cb002) [°C],thermal shift delta Tm (LOC_OS05G16824-cb004) [°C],thermal shift delta Tm (LOC_OS05G28520-cb001) [°C],thermal shift delta Tm (LOC_OS05G30820-cb001) [°C],thermal shift delta Tm (LOC_OS05G43570-cb004) [°C],thermal shift delta Tm (LOC_OS06G16330-cb003) [°C],thermal shift delta Tm (LOC_OS06G22820-cb001) [°C],thermal shift delta Tm (LOC_OS07G06570-cb004) [°C],thermal shift delta Tm (LOC_OS07G07230-cb001) [°C]
CCCCNc1ncc(-c2ccc(CN3CCOCC3)cn2)c(NC2CCC(O)CC2)n1 (stereo not given),13.7,0.36,0.34,2.88,1.94,1.29,5.33,7.84,3.1,0.46,4.09,9.44,8.95,0.2,0.7,0.43,9.08,0.1,0.37,0.71
Cc1ccc(-n2nc(C(C)(C)C)cc2NC(=O)NCc2cc(F)ccc2Oc2ccc3c(cnn3CCO)c2)cc1 [Pexmetinib (ARRY-614)],0.81,2.56,0.65,1.05,0.31,0.02,0.36,0.41,1.51,1.43,5.61,7.46,-1.5,0.41,0.66,0.54,3.89,0.91,0.14,-0.6
C=C[C@@](C)(/C=C/c1ccc(O)cc1)CCC=C(C)C [Bakuchiol],-0.82,-0.05,0.71,-0.13,0.37,0.04,0.28,0.46,0.81,0.44,0.09,0.26,-1.27,0.19,0.04,0.47,-0.03,0.41,0.83,0.15
CC(C)n1ncnc1-c1cn2c(n1)-c1ccc(O[C@@H](C)C(N)=O)cc1OCC2,0.39,0.04,0.37,0.09,0.14,0.37,0.53,0.71,0.74,0.13,-0.03,-0.96,-0.54,0.38,0.25,0.23,-0.02,0.43,0.88,0.22
CC(=O)Nc1nc(C)c(-c2ccc(Cl)c(S(=O)(=O)NCCO)c2)s1,1.06,0.31,0.56,0.64,0.19,0.73,0.75,1.53,0.78,0.77,0.23,4.94,0.69,0.59,0.4,0.87,0.63,0.43,0.81,-0.01
CCN(CC)CCCC(C)Nc1nc(C)cc(Nc2ccc3nc(C)cc(N)c3c2)n1 (stereo not given),1.05,0.18,0.55,-0.21,0.33,0.59,0.25,0.62,0.87,0.23,-0.27,-0.09,-1.91,0.14,0.63,0.55,-0.04,0.19,1.53,0.49
